# Screen size: about 69,000 compounds; about 8,600 (12%) showed an effect of 50% or more. This excerpt belongs to a sample that is enriched for strong results.
# Tested on: Plasmodium berghei
# Assay: Screen against P. berghei liver stage (PbLuc), transformed with Luciferase, at 10uM
# Type: functional, HepG2
# Details: tested at 10 uM
row,SMILES,INHIBITION
1,CN(C)S(=O)(=O)N1CCC2(CC1)CC(OCC1CC1)CO2 (stereo not drawn),28.2%
2,CCc1nn(-c2cc(Oc3ccccc3)nc(C)n2)c(N)c1C#N,31.8%
3,Cc1ncsc1C(=O)NCCc1cccs1,-25.667%
4,Cc1cc(CN2CC[C@H]3C[C@@H](c4nc(C5CC5)cs4)O[C@@H]3C2)no1,68.4%
5,Cc1nnn2c1COC(CNCc1ccccn1)C2 (stereo not drawn),39.3%
6,O=S(=O)(C1CC1)N1CCc2ncnc(-c3ccncc3)c2CC1,12.1%
7,COCCOCC(=O)N(Cc1cccc(C)c1)C(C)C,5.94%
8,CCC(O)Cn1cc(C2=CCN(Cc3ccc(OC)cc3)CC2)cn1 (stereo not drawn),-8.97%
9,Cc1nc(N)c2ccc(C3CCCN3)nc2n1 (stereo not drawn),26.55%
10,NC(C(=O)N1CCSc2ccccc2C1)c1ccccc1 (stereo not drawn),-22.1%
11,Cc1ccc(CN2CC[C@H]3OCC[C@@H](C(=O)NC4CC4)[C@@H]3C2)o1,23.9%
12,Cn1cc(-c2cnc(N3CCCC3)nc2)cc1C(=O)N1CCOCC1,-18.4%
13,CN(C)C(=O)COC[C@@H]1CC[C@H]2[C@H](CCN2c2ccccn2)O1,11.4%
14,CC(C)CN1CCn2c(COCc3cccnc3)nnc2C1,-29.3%
15,Cc1noc(C(C)C)c1C(=O)NCC(c1ccccc1)N(C)C (stereo not drawn),-7.35%
16,CC(C)(C)CN(CCC#N)Cn1cc(Cl)cn1,40.7%
17,COc1cccc(C)c1C(=O)N1CCc2ncnc(NCCO)c2CC1,27.6%
18,CCN1CCC2(COCc3cnc(NCC4CC4)nc32)C1 (stereo not drawn),13.5%
19,CCOc1ccccc1CCC(=O)Nc1c(C)nn(C)c1C,22.6%
20,c1ccc(CN2CCc3ncnc(-c4ccoc4)c3CC2)nc1,12.4%
21,CC1N(c2cnn(C)c2)C(=O)COC12CCN(c1ccccn1)CC2 (stereo not drawn),39.5%
22,N#Cc1ccc(F)c(CN2CCc3sccc3C2)c1,41.6%
23,Cc1ccc(N2CCO[C@H]3CN(Cc4ccncc4)C[C@H]32)nn1,22.7%
24,Cc1cnc(N2CCC3(CC2)CCN(c2cncnc2)C3=O)nc1,40.8%

row,SMILES,INHIBITION
1,O=C(CCc1ccncc1)N1CCc2cc(Cl)cc(Cl)c2C1,49.7%
2,Cc1ccc(C)c(OC2CCN(C(=O)NCC(=O)N3CCCC3)CC2)c1,-29.5%
3,Fc1cccc(-c2nnn3c2COC(CNCc2nccs2)C3)c1 (stereo not drawn),50.3%
4,CCCN(CCC)S(=O)(=O)N(C)Cc1ccncc1,53.4%
5,Cc1ccc(CN2CCc3[nH]nc(C(=O)N(C)C)c3C2)o1,6.27%
6,Cc1cc2cc(C(=O)N[C@@H]3CC[C@@H](N4CCCC4)[C@@H]3O)ccc2o1,26.3%
7,O=C(NCCN1CCOCC1)c1ccn(-c2ccccc2F)n1,-8.91%
8,CNC(=O)c1cn2cc(-c3ccccc3Cl)n(CC=C(C)C)c(=O)c2n1,61.9%
9,COCCNC(=O)c1cc2c(c3ccccc3n2C)n1C(=O)N(C)C,36.9%
10,COc1ccccc1CN1C(=O)O[C@@H]2CN(CC3CC3)C[C@@H]21,-0.613%
11,COCCC(=O)N(C)Cc1nc(C(F)(F)F)cs1,-26.8%
12,CC(C)CNc1cc(-c2c[nH]nc2C2CCN(C(=O)C3CC3)C2)ccn1 (stereo not drawn),86%
13,Cc1cc(C)n(CC2CCCN2C(=O)c2nccc3ccccc23)n1 (stereo not drawn),-144%
14,NC(=O)NC(=O)CCN1CCCC1c1cccc2c1OCCO2 (stereo not drawn),27.7%
15,CC1(C)CCN(Cc2ccccc2-c2nc(C(C)(C)C)cc(=O)[nH]2)C1,57.3%
16,CNS(=O)(=O)c1ccc(CNC(=O)C2CN(C)CCO2)cc1 (stereo not drawn),50%
17,Cc1csc(N2CCN(Cc3cscn3)CC2C)n1 (stereo not drawn),45.9%
18,CN(C)CC(=O)N1CC(c2nn(C)c3nccnc23)C1,-0.902%
19,Cc1occc1CNC(=O)NCCN(C)C1CCCC1,16.8%
20,COCC1CN(Cc2cc(C)on2)Cc2cn(CC3CCCC3)nc21 (stereo not drawn),15.3%
21,CNC(=O)C1(CCCc2ccccn2)CN(Cc2coc(C)n2)C1,14.6%
22,COc1cccc(-c2noc3c2CN(c2nc(C)ncc2C)CC3)c1,80%
23,Cc1ccc(C)c(Oc2cc(-n3nc(C)c(C#N)c3N)nc(C)n2)c1,55.6%
24,COCCCNC(=O)c1c(C)noc1C(C)C,-33.7%

row,SMILES,INHIBITION
1,c1cnnc(-c2noc(CCN3CCCO3)n2)c1,-8.51%
2,Cc1cccc(CN2CCC3(CCCN(CC(=O)N(C)C)C3)C2)n1 (stereo not drawn),51.2%
3,CC(C)N(C)Cc1nnc2n1CCCN(S(=O)(=O)C1CC1)C2,36.4%
4,COc1ncnc(N)c1CNCCc1ccc(-n2cccn2)cc1,16.8%
5,CC(C)(C)Oc1ccc(CN)c(C(F)(F)F)c1,30.8%
6,Cc1ncnc2c1CCN(C(=O)c1cccnc1)CC2,-2.17%
7,CCN1CCCN(C(=O)c2ccc(NC(=O)CC(C)C)c(C)c2)CC1,76.6%
8,Cn1ccnc1SC1CCc2ccccc2NC1=O (stereo not drawn),4.07%
9,CSC(C)C(=O)N1CCCN(c2ncccc2C#N)CC1 (stereo not drawn),1.78%
10,CSCCC(=O)N1CCCN(Cc2cnn(C(C)C)c2)CC1,4.71%
11,CC(C)(C)c1cc(NC(=O)CNC2CCc3ncnn3C2)on1 (stereo not drawn),48.4%
12,CC(=O)N1CCN(C2CCCCc3ccccc32)CC1 (stereo not drawn),-1.16%
13,O=C(CCn1ncc2ccccc21)N1CCCC(Cc2cccnc2)C1 (stereo not drawn),53%
14,CC(C)(C)NC(=O)[C@@H]1CNC[C@]12Cc1ccccc1C(=O)N2,24.2%
15,O=C(O)c1cnc(OCC2CC2)c(Br)c1,-4.56%
16,CCc1nc(CN2CCN(C(=O)c3cc(C)nn3C)CC2)cs1,76.9%
17,CCOCc1ccccc1NC(=O)NCC(c1cnn(C)c1)N(C)C (stereo not drawn),2.91%
18,O=C(CC1CC1)N[C@@H]1CN(C(=O)c2ccsc2)C[C@@H]2CCCO[C@@H]21,63.8%
19,Cc1cc(C(=O)NC2=NCCS2)c(C)n1-c1ccccn1,42.1%
20,Cc1ccc2c(n1)N(CCN(C)C)CCN(C(=O)c1ccsc1)C2,40.4%
21,O=C(c1ccncc1)N1C[C@@H]2CCN(c3cccnc3)C[C@@H]2C1,47.4%
22,CC1CCN(C(=O)[C@@H]2C[C@@H]3CCN(CC4CCOCC4)C[C@@H]3O2)CC1,-24.9%
23,CN(Cc1ccco1)[C@@H]1CN(C(=O)c2ccnnc2)[C@@H]2CCCO[C@H]12,41.8%
24,CN(Cc1ccco1)C[C@H]1OC[C@@H]2CCN(Cc3ccsc3)C[C@@H]21,62.4%

row,SMILES,INHIBITION
1,O=C(Nc1cc(F)ccc1OCC1CCCO1)N1CCCC1 (stereo not drawn),17.8%
2,O=C(c1cscn1)N1CCN2C[C@H](OCc3cccnc3)C[C@H]2C1,33%
3,CCc1cnc(CN(C(C)=O)C2CCN(CC3(O)CCCCC3)C2)o1 (stereo not drawn),5.9%
4,COCC(=O)N1CCC(c2cccc(Cc3ccc(F)cc3)n2)CC1,54%
5,COc1ccc(CNC(=O)CCCc2nnc3ccc(OC)nn23)cc1,8.99%
6,Fc1ccc(CN2CCC(c3n[nH]c4ncccc34)CC2)cc1F,3.45%
7,O=C(NC1CCN(c2nccs2)CC1)c1cccs1,22.2%
8,CC(NC(=O)Cn1ccc(=O)n(C)c1=O)c1cc(F)ccc1F (stereo not drawn),-35.7%
9,CN(Cc1cccnc1)Cc1cn2c(n1)CN(C1CCOC1)CC2 (stereo not drawn),28.3%
10,Cc1cnc(-c2nc(O)c3c(n2)CN(C(=O)C2CCCO2)CC3)cn1 (stereo not drawn),9.05%
11,O=C(c1ccco1)N1CCCC2(CCN(c3nncs3)C2)C1 (stereo not drawn),56.6%
12,CCc1ncncc1C(=O)N1CCCN(Cc2ccc(C#N)cc2)CC1,19.6%
13,CCS(=O)(=O)NC(CCSC)C(=O)Nc1ccc(C)cc1C (stereo not drawn),31.2%
14,CC(C)(NCCOc1ccc(CC#N)cc1)c1nccs1,-6.34%
15,CC(C)c1noc(C(C)N2CCN(CCCN3CCCC3=O)CC2)n1 (stereo not drawn),-38.7%
16,CC(CNC(=O)c1ccncc1F)Oc1ccc(F)cc1 (stereo not drawn),28.2%
17,c1cc(CNCC2CNc3ccnn3C2)cc(OC2CCCC2)n1 (stereo not drawn),60.7%
18,CN(C)C(=O)[C@H]1C[C@H]2OCC[C@H]2N(Cc2ccc(F)cc2)C1,53.2%
19,Cc1occc1C(=O)NCCOc1ccc(C(F)(F)F)cn1,27.7%
20,COCCNc1c(C#N)c2c(c3nncn13)CN(C)CC2,32.5%
21,Cc1ccc(CNC(c2cccc(F)c2)c2nccn2C)o1 (stereo not drawn),24.2%
22,CCOC(=O)N1CCN(c2nc(CCN)nc3sc(C)c(C)c23)CC1,90.7%
23,CCOc1ccc(CN2CC[C@@H]3CC[C@H](C2)N3)cc1CO,31.2%
24,CN(Cc1ncc(-c2ccccc2C(=O)O)s1)c1ncccn1,12%

row,SMILES,INHIBITION
1,COc1cc(-n2cccc2)c(Cl)cc1C(=O)NS(C)(=O)=O,23.7%
2,O=C(CCSc1ccccc1)NCC1CCN(Cc2ccsc2)CC1,27.6%
3,CC1=Nc2c(c(O)nn2C(C)C)C(c2cn(C)nc2C)S1 (stereo not drawn),33.3%
4,CCC(CNC(=O)CCn1cncn1)N1CCc2ccccc2C1 (stereo not drawn),-19.5%
5,Cc1n[nH]c(C)c1NC(=O)NCc1ccccn1,8.59%
6,O=C(O)c1csc(S(=O)(=O)N2CCCc3ccc(F)cc32)c1,-9.67%
7,CS(=O)(=O)CCCC(=O)Nc1cc(Cl)c(Cl)cn1,15.7%
8,Cc1cc(N2CCC(N(C)C(=O)c3ccc(C#N)cc3)CC2)nc(C)n1,81.1%
9,Cc1cccc2c1nc1n2[C@@H](CNC(=O)c2ccccn2)COC1,37.4%
10,O=C(CN1C=Nc2ccccc2S1(=O)=O)NCCCc1ccccc1,55.2%
11,CS(=O)(=O)N[C@@H]1CN(Cc2ccco2)C[C@@H]2CCCO[C@@H]21,5.96%
12,Cc1cc2nc(SCC(=O)N3CCCC3)n(-c3ccccc3)c(=O)c2[nH]1,16.6%
13,CSC(C)C(=O)N1CCCN(Cc2cnn(C(C)C)c2)CC1 (stereo not drawn),-19.9%
14,CN(C(=O)c1ccco1)c1nc2c(s1)CCCC2,-68.6%
15,CCc1nc(CN2CCCC2C(=O)NC)cs1 (stereo not drawn),49%
16,CC(=O)N1CCc2c(nc(N(C)C)nc2N(C)CC2CCCO2)C1 (stereo not drawn),41.4%
17,Cc1ccc(N2C[C@H](O)[C@@H](N3CCN(c4ccccn4)CC3)C2)nn1,6.29%
18,COc1cc(N2CCC3(CC2)CC(N2CCOCC2)C3)ncn1,0.112%
19,NC(=O)c1ccc(CN2C(=O)C3(CCNCC3)Nc3ccccc32)cc1,67%
20,COC(=O)c1sccc1NC(=O)C1CCCN1C(=O)c1ccco1 (stereo not drawn),-62.2%
21,O=C1NC(c2ccccc2)=N[C@@]12CC[C@@H]1CN(S(=O)(=O)C3CC3)C[C@@H]12,76.4%
22,CN1CCN(c2ccc(NC(=O)c3ccccn3)c(C(F)(F)F)c2)CC1,-78.3%

# Reference: ChEMBL document CHEMBL4513216, “Probing the Open Global Health Chemical Diversity Library for Multistage-Active Starting Points for Next-Generation Antimalarials” (ACS Infect Dis, 2020)
